L major viab: Leishmania major promastigote growth inhibition, primary screen. Leishmania major promastigotes, resazurin fluorescence viability. inhibition, % at 10 µM. actives 9% (n = 200,000). AID 1063, 2008; in the data active = inhibition above about 50%;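 also: promastigotes grown with compound for 44 hours at 28 °C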
Autophagy HCS: autophagy modulators in MEF cells, primary screen, imaging, high-content, MEF GFP-LC3 | MEF GFP-LC3 puncta imaging; test concentration mostly 10 µM | calls only at 10 µM (by protocol) | actives 0.98% (n = 190,000);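 active = percentage of spot-positive cells more than 3 SD above its plate mean, without a fluorescence outlier flag or 80% toxicity; inconclusive = no clear call, values can overlap the other calls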
INS promoter inh: inhibitors of insulin promoter-driven GFP, primary screen, imaging, TRM-6 cells (human fetal islet line), eGFP reporter, cell count. actives 0.9% (n = 130,000). inhibition, % at 2 µM. reporter expression induced with tamoxifen;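 active = inhibition above the mean plus 3 SD, with well images judged a real hit on visual review, cut at about 60% in these data, passing the limit was not always enough; inconclusive = inhibition over the cutoff but images rejected on review; inactive = inhibition not above the cutoff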
Ins promoter up: insulin promoter activators in MIN6 cells, imaging, high-content screening, mouse beta cells. z-score at 5 µM. actives 0.3% (n = 190,000). MIN6 insulin promoter-GFP reporter; active compounds read high;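 active = z-score above 3 at 5 µM with at least 500 cells counted in the well; inconclusive = wells under 500 cells, flagged as cytotoxic or low count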
WT yeast gro inh: growth inhibition of WT strain, primary screen, mitochondrial fusion inhibitor project, WT and mutant strains, chemical genetic; mitochondrial fusion phenotypic screen; inhibition, % at 10 µM; actives 2.1% (n = 190,000); AID 1362, 2008; in the data active = inhibition above about 58%; tested in S. cerevisiae
A number is an active result; - = inactive; ? = inconclusive; . = no result shown; + = active, no number. Compounds with a hit are over-represented: about 11% of the library has one in this group of screens.

SMILES	L major viab	Autophagy HCS	INS promoter inh	Ins promoter up	WT yeast gro inh
CC/C(=N\NC(=O)c1ccc(CN(C)S(=O)(=O)c2ccc(C)cc2)cc1)c1ccc(OC(F)F)cc1	-	-	-	.	-
Cc1ccc(C(=O)O/N=C/c2c(N3CCOCC3)n(C)c3ccccc23)cc1	98	-	-	.	-
Cc1ccc(C(c2nnnn2C2CCCC2)N2CCN3CCCC3C2)cc1 (configuration not stated)	86.7	-	-	-	-
Cc1ccc(CCc2nnc(SCC(=O)Nc3ccccc3Cl)n2-c2ccccc2)o1	-	-	.	-	-
O=C(C[N+]1(CC#Cc2ccccc2)CCCCC1)c1ccc(Cl)cc1	52	-	-	-	-
Cc1ccc(C(=O)CC2(O)C(=O)N(C)c3ccccc32)o1 (configuration not stated)	-	+	.	-	-
COc1ccc(CN(C)C2CCCCC2)cc1	87.1	-	-	-	-
CS(=O)(=O)N1CCN(C2C3CC4CC(C3)CC2C4)CC1 (configuration not stated)	79.8	-	.	-	-
NC(=O)c1cc[n+](CC(=O)c2ccc(NC(=O)c3ccccc3)cc2)cc1	-	-	.	-	-
O=C(CSc1nc(C2CC2)nc2ccccc12)NCc1ccc2c(c1)OCO2	-	-	-	-	-
CCOC(=O)Cn1c(=O)oc2cc(S(=O)(=O)N3CCc4ccccc43)ccc21	60	-	.	-	-
Cc1ccc(N/C(C(Cl)=C(Cl)Cl)=C(/Cl)[N+](=O)[O-])c(C)c1	-	-	-	-	-
Cc1ccc(NC(=S)N/N=C/c2cccn2Cc2ccccc2F)cc1	.	.	.	-	.
Cn1ccc2c([N+](=O)[O-])cccc2c1=O	-	-	-	-	-
COC(=O)c1ccc(Oc2cc(C)nc(-n3nc(C)cc3C)n2)cc1	-	-	.	.	70.3
CC(=O)Nc1cccc(Oc2ccc(-c3noc(C)n3)cc2)c1	-	-	-	-	-
C=CCC(CC=C)(NC(=O)c1ccccc1C(=O)O)c1ccccc1	-	-	-	-	-
C=C1C(=O)C=C2CN(C(=O)c3ccccc3)[C@@](Cc3ccc(F)cc3)(C(=O)OC)[C@@H]12	100	-	-	?	74
COc1cc2c(C#N)c(N3CCCC3)nc(N)c2c(N)n1	.	.	.	-	.
CN1C(=S)N2CCCN2C1c1ccccc1 (configuration not stated)	.	.	.	-	.
Cc1cc(C)c(OCCOCCN(C)C)c(Br)c1	96	-	-	-	-
C/C(=N\Nc1nccnc1Cl)c1ccc([N+](=O)[O-])cc1	-	-	.	-	-
O=C(CCl)Nc1cc(SCC(O)CO)cc([N+](=O)[O-])c1 (configuration not stated)	-	+	.	?	-
CSc1nc(C)cc(OCCNS(=O)(=O)c2cc(C)ccc2C)n1	-	-	-	-	-
COC(=O)c1ccc(CSc2nnc(-c3c[nH]c4ccccc34)n2-c2ccccc2)cc1	-	-	.	-	-
SMILES	L major viab	Autophagy HCS	INS promoter inh	Ins promoter up	WT yeast gro inh
COc1ccc(/C=N/NC(=O)c2cccnc2)cc1CN1CCc2ccccc2C1	.	.	.	-	.
CN1CCN(C(=S)Nc2cccc(C(F)(F)F)c2)CC1	82.7	-	-	-	-
COc1ccc(S(=O)(=O)NNC(=O)C(=O)NNc2ccccn2)cc1	.	.	.	-	.
C=CCNc1nc(Nc2ccc(-c3nc4ccccc4o3)cc2)nc(N2CCOCC2)n1	98	-	.	.	-
CC(C)=NOc1cc(NC(=O)CCl)cc([N+](=O)[O-])c1	99	-	-	-	-
C=CCNC(=S)NNC(=O)c1ccc(=O)n(Cc2ccc(Cl)cc2Cl)c1	-	-	.	-	-
COc1ccc(Cc2nnc(NC(=O)CSc3ccccc3)s2)cc1OC	51	-	-	-	-
CCC(C)n1c(=O)c(C(=O)Nc2ccccc2S(N)(=O)=O)c(O)c2ccccc21 (configuration not stated)	-	-	-	-	65
c1ccc(C(c2ccccc2)N2CCN(C(c3ccccn3)c3nnnn3C3CCCC3)CC2)cc1 (configuration not stated)	57	-	-	.	-
CCOC(=O)Cc1csc(NC(=O)c2cccs2)n1	-	-	.	.	-
Cc1nc2ncnn2c(N2CCCC(C(=O)Nc3ccccc3Br)C2)c1C (configuration not stated)	-	-	-	-	-
COc1cc(=O)n(C)c2c(OCC3OC(C)(C)OC3(C)C)cccc12 (configuration not stated)	-	-	.	-	-
CC1(C)CC(CCN(Cc2ccccc2)C(=O)c2ccco2)(c2ccccc2)CCO1 (configuration not stated)	-	-	-	-	62.6
COc1ccc(Nc2ccc3c(c2)=NC2(CCCCC2)[N+]=3[O-])cc1	101	+	.	-	-
COCCOc1cc(-n2cccc2)c(Cl)cc1Cl	-	-	-	-	-
O=C(NCC1CCCO1)C1CCN(S(=O)(=O)N2CCCC2)CC1 (configuration not stated)	-	-	.	3.6	-
O=C(NC1CCCC1)c1cnn2c(C(F)(F)F)cc(-c3ccco3)nc12	-	-	-	-	-
CCn1c(C(=O)N2CCc3ccccc3C2)cc2oc3ccccc3c21	-	-	-	-	78
Cn1c(=O)oc2cc(S(=O)(=O)N3CCC(C(=O)NCc4cccs4)CC3)ccc21	-	-	.	-	-
COc1cccc(/C=C/C(=O)N2CCN(c3n[nH]c(=O)[nH]c3=O)CC2)c1OC	-	-	.	-	-
Cc1ccc(C(=O)Nc2cccc(Oc3ccccc3)c2)o1	-	-	-	-	-
CC(OC(=O)c1oc2ccccc2c1CSC1CCCCC1)C(=O)NC(N)=O (configuration not stated)	-	-	-	.	-
O=C(COC(=O)c1ccccn1)NCCCc1ccccc1	-	-	-	-	-
C/C(=C\c1ccccc1)CN1CCN(Cc2ccc(C)o2)C(CCO)C1 (configuration not stated)	83.3	-	.	-	-
CN1c2ccccc2C(C)(C)C12CC(c1ccc(Cl)c(S(=O)(=O)N3CCCC3)c1)=NO2 (configuration not stated)	69	-	-	-	-
SMILES	L major viab	Autophagy HCS	INS promoter inh	Ins promoter up	WT yeast gro inh
O=C(O)Cn1nnnc1SCC(=O)Nc1ccc(F)cc1F	-	-	.	-	-
Cc1cccc(NC(=S)N/N=C/c2ccc([N+](=O)[O-])s2)c1	93	-	-	.	-
Cc1ccccc1-c1ccc(C(=O)Nc2cccc(F)c2)o1	-	-	-	-	58
CN1/C(=C\C(=O)CN2C(=O)NC3(CCCCCC3)C2=O)C(C)(C)c2ccccc21	96	-	-	?	-
O=C(CCCN1CCOCC1)c1ccc2c(c1)OCCO2	90	-	.	-	-
COc1cc2cc(CN(Cc3cccs3)C(=S)Nc3cccc(C)c3)c(=O)[nH]c2cc1OC	88.1	-	-	.	-
Cc1ccc(C)c(N2CCN(C(=O)Nc3ccc4c(c3)N(C)C(=O)CS4)CC2)c1	50	-	-	-	-
COc1ccc(-n2c(=S)[nH]c3ccccc32)cc1	53	-	-	-	-
O=C(CSc1nc2ccccc2s1)N1CCCCC1	-	-	-	-	-
Cc1cccc(-n2ncc3c(N4CCCC4)ncnc32)c1	-	-	-	-	-
